# Screens deposited in PubChem BioAssay by National Center for Advancing Translational Sciences (NCATS).
# An excerpt weighted towards active compounds, which were near 7.9% of everything screened.
# Marburg entry inh – blocks Marburg virus binding to or entry into cells; Marburg virus pseudotyped entry inhibition, cell reporter; actives 1.8% (n = 300,000); AID 540276; Potency, µM (top dose mostly 37.8 µM), for the others: top-dose activity change, negative = inhibition, hits mostly inhibitors; calls by dose curve; tested in HEK293 cells; further: potency means the concentration at half of the fitted maximal effect
# FMDV inh – blocks foot and mouth disease virus; actives 1.2% (n = 410,000); FMDV antiviral cell-based qHTS; Potency, µM (series often up to 57.9 µM), for inactives: at the highest dose activity change, negative = inhibition, actives largely listed as inhibitors; AID 1159524; calls by dose curve; tested in HEK293T cells; further: read-out not given here; potency means the concentration at half of the fitted maximal effect; nearly all actives have a fitted effect of over 45% in size
# HCV inhibitor – blocks hepatitis C virus. Huh7.5.1 HCVcc-Cre infection, luciferase reporter, 44 h. Potency, µM (highest dose often 41.8 µM), inactives show at the highest dose activity change, negative = inhibition, actives largely listed as inhibitors. actives 3.4% (n = 340,000); active means well fitted inhibition curve with a large enough effect; inconclusive means small, poorly fitted or top-dose-only effect, or another doubt; inactive means no such curve, though single readings can be large or run the other way; further: potency means the concentration at half of the fitted maximal effect
#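 A cell-based infection assay in which seeded cells (1,000 per well) receive test compound after 4 h, are inoculated with HCVcc-Cre at approximately 0.5 moi, and are incubated 44 h before luminescence detection.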
# HCMV antiviral – blocks human cytomegalovirus replication. HFF cells, HCMV-luciferase reporter, 72 h; stronger effect = lower value. activity change, negative = inhibition, % at 57.5 µM. actives 4.5% (n = 410,000). AID 1259415; in the data active means activity change below about -60%; inconclusive means no clear call, values can overlap the other calls; inactive means above about -39%
#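 Luciferase read-out from HCMV-luciferase-infected HFFs (MOI 1 PFU/cell) 72 h post infection at 37C; compounds added after 16 h cell attachment; activity normalized between buffer-only basal and Salinomycin (10uM) inhibitor controls.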
# Lassa entry inh – Lassa virus entry inhibition; Lassa virus pseudotype entry inhibition, cell reporter; Potency, µM (doses to about 37.9 µM), for inactives: at the highest dose activity change, negative = inhibition, hits mostly inhibitors; actives 1.2% (n = 300,000); AID 540256; calls by dose curve; tested in HEK293 cells; further: potency means the concentration at half of the fitted maximal effect; nearly all actives have a fitted effect of over 50% in size
# Active calls of the source: *; u = inconclusive; x = no result given; ! = not active in a repeat; [ ] = dose if it differs, or a comment. On the % scale 0 is the no-effect control and ±100 the full control effect.
SMILES,Marburg entry inh,FMDV inh,HCV inhibitor,HCMV antiviral,Lassa entry inh
O=C(c1ccco1)N(Cc1cc2cc3c(cc2nc1N1CCOCC1)CCC3)CC1CCCO1 (stereo unspecified),x,10%,x,x,x
Cc1ccc(C)c(CSc2nnc3[nH]c(=O)cc(C)n23)c1,x,-12%,x,-11,27%[46.1 µM]
CC(C)NC(=O)CC1(C)N=C(c2cccc3ccccc23)N(C)O1 (stereo unspecified),x,x,x,-12,x
Cc1cccc(NC(=O)COC(=O)c2ccc3c(=O)n4c(nc3c2)CCC4)c1,-22%,-10%,17%,-34,u
Cc1n(C)c2cc(Cl)ccc2[n+]1Cc1ccccc1,21%[46.1 µM],-21%,3%,-60*,5%
CN(C)c1ccc(-c2nc(NCc3cccnc3)c3ccccc3n2)cc1,x,36%,x,x,x
Cc1ccc2c(c1)-c1c(cnn1CC(=O)N1CCN(c3cc(C)ccc3C)CC1)CO2,6%[46.1 µM],u,x,-7,x
Cc1c(C=O)c2ccccn2c1C(=O)c1cccc([N+](=O)[O-])c1,-3%,-25%,u,2,-21%
CN(c1ccc(C(=O)N2CCN(Cc3ccc4c(c3)OCO4)CC2)cc1)S(=O)(=O)c1ccccc1,u,u,6.3µM*,-101*,-27%
COc1ccc(-c2noc3c2-c2nc(-c4c(F)cccc4F)sc2CC3)cc1,x,u,3.5µM*,9,x
Cc1ccc(NC(=O)c2cc3c(s2)CCC3)cc1S(=O)(=O)N1CCOCC1,-20%,u,7.9µM*,-65*,-12%
O=C1/C(=C/c2ccccc2O)SC(=S)N1Cc1cccnc1,-4%,32µM*,-1%,-78*,11%
Cn1c(COc2ccc(Br)cc2)nnc1SC1CCc2ccccc2C1=O (stereo unspecified),u,32µM*,u,-1,-20%
C[C@]12CCCC3=CC(=O)C=CC31OCC2 (stereo partly specified),x,x,x,0,x
Cc1ncc2c(c1CNC(=O)c1ccc3c(c1)OCO3)CCN(C(=O)c1cnsn1)C2,x,6%,x,x,x
O=C(CSc1ccccc1)N1CCN(c2ccccn2)CC1,7%[46.1 µM],20%,-12%,-12,-2%
COC(=O)c1ccc(NC(=O)c2cc(=O)c3ccc(C)cc3o2)cc1,7%[46.1 µM],-1%,x,-6,1%[46.1 µM]
O=C(c1ccccc1)[C@@H]1[C@@H]2C(=O)N(c3ccc(F)cc3)C(=O)[C@@H]2C2CCCN21 (stereo partly specified),x,-16%,13%,-67*,x
CCCC(=O)NC1=C(Cl)C(=O)c2ccccc2C1=O,u,u,3.2µM*,u,u
COc1cccc(NC(=O)C2CCN(S(=O)(=O)c3ccc4c(c3)CC(C)N4C(C)=O)CC2)c1 (stereo unspecified),x,-17%,u,u,x
CCc1ccc(NC(=O)CN2C(C(=O)OC)=C(c3ccccc3)c3ccccc3S2(=O)=O)cc1,u,-17%,x,-5,u
COc1ccc(Nc2c3c(nc4ccc(NC(=O)c5cc(Cl)ccc5OC)cc24)CCCC3)cc1OC,u,32µM*,x,-108*,u
COc1ccc(Cl)cc1N(C)C(=O)Cc1noc2ccc(C)cc12,x,1%,x,-16,-6%[46.1 µM]
Cc1cc(O)c2c(c1O)C(=O)C(O)=C(O)C2=O,x,-19%,x,x,x
CCCS(=O)(=O)N1CC(=O)N(c2ccc(C)c(Cl)c2)C(C)(C(=O)NC2CCCCCC2)C1 (stereo unspecified),x,-12%,x,u,1%[46.1 µM]
SMILES,Marburg entry inh,FMDV inh,HCV inhibitor,HCMV antiviral,Lassa entry inh
COc1cc(NC(=O)c2c(-c3ccccc3Cl)noc2C)c2ncccc2c1,20%[46.1 µM],-30%,u,-23,u
C=CCN1CCC23c4c5ccc(O)c4OC2/C(=N/N=C2\CCC4(O)C6Cc7ccc(O)c8c7C4(CCN6CC=C)C2O8)CCC3(O)C1C5 (stereo unspecified),x,21%,x,x,x
O=C(Nc1ccccc1CC[N+](=O)[O-])N1CCN(c2ccccc2)CC1,10µM*,-8%,-7%,-24,-2%
CCn1cc([N+](=O)[O-])c(C(=O)N2N=C(c3ccc4ccccc4c3)CC2c2ccccc2O)n1 (stereo unspecified),u,-13%,10µM*,82,5%
CCCCN=CN1c2cc(OC)ccc2-n2cccc2C1c1ccccc1 (stereo unspecified),x,x,x,85,x
CC(=O)c1ccc(-c2cc(F)cc3c2OC(CNC(=O)c2ccc[n+]([O-])c2)C3)s1 (stereo unspecified),x,0%,x,x,x
COc1ccc(OC)c(CCNC(=O)c2cc3c(=O)n(C)c4ccccc4c3n2C)c1,13%[46.1 µM],u,x,-105*,u
O=C(NCCC1=CCCCC1)C1CCN(C(=O)N2CCOc3ccccc32)CC1,x,-15%,x,14,4%[46.1 µM]
CCSC1=NC2(CCN(C(=O)NC3CCCCC3)CC2)N=C1c1ccc(Cl)cc1,x,-15%,x,5,29%[46.1 µM]
C[C@H]1[C@@H](NC(=O)NCc2ccccc2)CC[C@@]23CCCN2C(=O)CCC[C@@H]13,x,x,x,-38,x
CC(=O)Nc1cccc(-c2csc(Nc3ccc(C)cn3)n2)c1,u,-33%,u,9,1.8µM*
CN(C)CCC(c1ccc(Br)cc1)c1ccccn1 (stereo unspecified),11µM*!,11%,u,u,u
Cc1c(-n2c(SCC(C)C)nc3ccccc3c2=O)c(=O)n(-c2ccccc2)n1C,-28%[46.1 µM],0%,-3%,-64*,6%
NC(=O)C1(N2CCCCC2)CCN(C(=O)Nc2ccc(F)cc2F)CC1,23%[46.1 µM],-11%,x,84,6%[46.1 µM]
Cc1cc(OCc2cc(C(=O)NC(C)c3cnn(C)c3)no2)cc(C)c1Cl (stereo unspecified),x,32%,x,75,x
COc1ccc(-c2csc(Nc3ccccn3)n2)cc1OC,u,-2%,8.9µM*,21,u
COc1cc(/C=N/NS(=O)(=O)c2ccc(C)cc2)ccc1OCc1ccc(C(=O)O)cc1,u,-37%,13%,2,6.3µM*
CCNc1nc2c(c(=O)n(C)c(=O)n2C)n1CC(O)COc1ccccc1 (stereo unspecified),22%[46.1 µM],22µM*,x,-7,8%[46.1 µM]
CC1=CC[C@@H](COc2ccccc2)O[C@@]2(C1)C(=O)N(Cc1ccc(Br)cc1)c1ccccc12,25%[14.2 µM],x,x,x,x
COc1cc2nc(NC(=O)c3ccc(S(=O)(=O)N4CCCC4)cc3)sc2cc1OC,x,0%,x,-63*,22%[46.1 µM]
CC(=O)c1ccccc1OCCCOc1cccc2cccnc12,x,-18%,u,-83*,x
Cc1ccc(-c2csc3nc(SCC(N)=O)n(Cc4ccccc4)c(=O)c23)cc1,u,32µM*,u,-28,-30%
Cc1ccc(C(=O)NNC(=O)Cn2nnc3ccccc32)cc1,7%,27%,4%,-29,u
O=C1c2cccc3c([N+](=O)[O-])ccc(c23)C(=O)N1Cc1cccnc1,u,-4%,u,-73*,u
Cn1nnnc1SCCCNCc1cc(Cl)ccc1OCc1ccc(F)cc1,u,-29%,x,u,-4%[46.1 µM]
CC(=O)Nc1cccc(-n2cc3c(c2-c2ccccc2Cl)c(=O)n(C)c(=O)n3C)c1,u,-21%,x,12,u
